Records with an inconclusive call do not appear. The source made the active and inactive calls. Unless noted, calls follow the shape of the dose curve; as a rule, active = well fitted curve in the direction sought with a large enough effect; inconclusive = small, poorly fitted or top-dose-only effect, or another doubt; inactive = no such curve, though single readings can be large; an effect the other way counts as inactive or inconclusive.

In PubChem BioAssay (NCATS) one finds Potency and outcome data, which are given here for 15 compounds.

The nature of assay [1]: P-glycoprotein substrates identified in KB-8-5-11 adenocarcinoma cell line, qHTS therapeutic library screen (AID 1346987). Also: nearly all actives have a fitted effect of over 65% in size. Also: potency is read from the fitted curve at half-maximal effect. A digest of the protocol: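 In this qHTS, P-gp-rich KB-8-5-11 cells received library compounds across a concentration range. Viability was quantified by luminescence after 72 h at 37 degree C.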
Assay [2] can be described thus: NS1 protein of Zika virus - qHTS assay to identify small molecule inhibitors in human HEK 293 cells (AID 1347053). Also: series mostly up to about 46 µM; nearly all actives have a fitted effect of over 55% in size. A digest of the protocol: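 TR-FRET signal from two anti-ZIKV NS1 antibodies quantified NS1 in HEK 293 cells 24 h after MR766 infection at MOI = 0.5; compounds were added 1 h before virus. Uninfected cells and infected cells defined the NS1 normalization range.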
For orientation: qHTS replaces the single test concentration by a dilution series.

The nature of assay [3]: qHTS of pediatric cancer cell lines to identify multiple opportunities for drug repurposing: Primary screen for TC32 cells (AID 1347089). Also: nearly all actives have a fitted effect of over 60% in size. The method in brief: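 Luminescent CellTiter-Glo read-out of metabolically active TC32 cells after 48 h compound exposure. Primary: MIPE 11-point, 0.78 nM–46 µM; NPC 8-point, 0.59 nM–46 µM. Confirmatory: 11-point dilutions.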
Assay [4] can be described thus: qHTS of pediatric cancer cell lines to identify multiple opportunities for drug repurposing: Primary screen for SK-N-MC cells (AID 1347093). Also: potency is read from the fitted curve at half-maximal effect. A digest of the protocol:
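Metabolically active cells were quantified by ATP-dependent luminescence (CellTiter-Glo, 15 min at room temperature) following 48 h treatment. Cells had been plated at 500-1,000 per well and settled for 5 h beforehand.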

Assay [5] is described as follows: qHTS of pediatric cancer cell lines to identify multiple opportunities for drug repurposing: Primary screen for U-2 OS cells (AID 1347096). Also: nearly all actives have a fitted effect of over 50% in size. A digest of the protocol:
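Viability after 48 h compound treatment at 37C, 500-1,000 cells/well, read as ATP luminescence with CellTiter-Glo. Primary screens used 11-point (MIPE, 0.78 nM-46 µM) or 8-point (NPC, 0.59 nM-46 µM) final concentrations; follow-up screens used 11-point dilutions.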

The nature of assay [6]: Natriuretic polypeptide receptor (hNpr1) antagonism - Pilot counterscreen GloSensor control cell line (AID 1347045; calls by dose curve; also: series mostly up to about 38 µM). A digest of the protocol:
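HEK293 cGMP-sensor cells; 2% GloSensor reagent 2 h RT; LOPAC compounds in 1:5 titrations 30-50 min; 50 uM SNP 20 min; luminescence pre-read and post-read.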
In general terms: A counterscreen serves to expose hits that act by an unwanted route or on another target.

Assay [7] addresses Atrial natriuretic peptide receptor 1 (Homo sapiens) (UniProt P16066). Description: Natriuretic polypeptide receptor (hNpr1) antagonism - Pilot screen (AID 1347049; calls by dose curve;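 also: agonist-evoked cGMP luminescence read 20 min after hNppA addition; series mostly up to about 58 µM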). The method in brief: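 cGMP-sensor HEK293/hNpr1 cells, 1500/well, plated overnight at 37C. 2% GloSensor reagent, 2 h RT. Compound (23 nL pin transfer) 30 min RT, baseline luminescence pre-read. 0.1 nM hNppA, 20 min RT, post-read.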

Assay [8] addresses Atrial natriuretic peptide receptor 2 (Homo sapiens) (UniProt P20594). Description: Natriuretic polypeptide receptor (hNpr2) antagonism - Pilot subtype selectivity assay (AID 1347050; calls by dose curve). A digest of the protocol:
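Luminescence from a genetically encoded cGMP luciferase biosensor in hNpr2-expressing HEK293 cells is read before and 20 min after adding 1 nM hNppC. Test compounds, in interplate 1:5 titrations, are added 30-50 min ahead of the agonist.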

Assay [9] has as its target T1, Tyrosine-protein phosphatase non-receptor type substrate 1 (Homo sapiens) + Leukocyte surface antigen CD47 (Homo sapiens) (UniProt P78324+Q08722). In words: CD47-SIRPalpha protein protein interaction - LANCE assay qHTS validation (AID 1347057; active = well fitted curve in the direction sought with a large enough effect in the signal ratio, with a control signal flat, not every such curve was filed as active; the % refers to the signal ratio; also: series mostly up to about 38 µM). The method in brief:
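Inhibition of soluble CD47/SIRPalpha ectodomain association by titrated compounds, measured as 665/615 nm time-resolved FRET ratio after sequential 30 min room-temperature incubations.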

The target of assay [10] is T1, Tyrosine-protein phosphatase non-receptor type substrate 1 (Homo sapiens) + Leukocyte surface antigen CD47 (Homo sapiens). Description: CD47-SIRPalpha protein protein interaction - HTRF assay qHTS validation (AID 1347058; active = well fitted curve in the direction sought with a large enough effect in the signal ratio, not every such curve was filed as active; the % refers to the signal ratio; also: series mostly up to about 38 µM). A digest of the protocol: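 Soluble extracellular domains (6His-CD47, Avi-tag-biotinylated SIRPalpha) in PBS pH 7.4 with 0.05% IGEPAL CA-630. Compounds were preincubated 30 min at RT with CD47 and anti-His-Eu, then SIRPalpha and SAV-XL665 were added. TR-FRET 665/615 ratio.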
In general terms: TR-FRET usually uses a lanthanide donor and a delayed reading to cut background.

Assay [11] has the same target. Description: CD47-SIRPalpha protein protein interaction - Alpha assay qHTS validation (AID 1347059).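 Also: bead proximity luminescence from CD47 binding SIRPalpha after compound preincubation with SIRPalpha.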 A digest of the protocol:
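SIRPalpha-biotin 25 nM + cpd, 30 min RT, dark; add CD47-His 12.5 nM, 30 min; add Ni-NTA/SAV beads 10 ug/mL, 30 min; AlphaScreen. Buffer PBS pH 7.4 + 0.05% IGEPAL CA-630. Non-biotinylated SIRPalpha as control inhibitor.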

Assay [12] deals with Parathyroid hormone/parathyroid hormone-related peptide receptor (Homo sapiens) (UniProt Q03431). Description: qHTS for PTHR1 Agonists: Optimization Screen against the NCGC LOPAC library (AID 1347079).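 Also: GloSensor cAMP luminescence in HEK-293 GP2 cells expressing human PTHR1 with IBMX.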 The method in brief: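 Signal increase flags agonism. GP2 cells, derived from HEK-293, express human PTHR1 and a GloSensor cAMP construct.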
Parathyroid hormone/parathyroid hormone-related peptide receptor (Homo sapiens), sequence (Q03431 whole entry, looked up): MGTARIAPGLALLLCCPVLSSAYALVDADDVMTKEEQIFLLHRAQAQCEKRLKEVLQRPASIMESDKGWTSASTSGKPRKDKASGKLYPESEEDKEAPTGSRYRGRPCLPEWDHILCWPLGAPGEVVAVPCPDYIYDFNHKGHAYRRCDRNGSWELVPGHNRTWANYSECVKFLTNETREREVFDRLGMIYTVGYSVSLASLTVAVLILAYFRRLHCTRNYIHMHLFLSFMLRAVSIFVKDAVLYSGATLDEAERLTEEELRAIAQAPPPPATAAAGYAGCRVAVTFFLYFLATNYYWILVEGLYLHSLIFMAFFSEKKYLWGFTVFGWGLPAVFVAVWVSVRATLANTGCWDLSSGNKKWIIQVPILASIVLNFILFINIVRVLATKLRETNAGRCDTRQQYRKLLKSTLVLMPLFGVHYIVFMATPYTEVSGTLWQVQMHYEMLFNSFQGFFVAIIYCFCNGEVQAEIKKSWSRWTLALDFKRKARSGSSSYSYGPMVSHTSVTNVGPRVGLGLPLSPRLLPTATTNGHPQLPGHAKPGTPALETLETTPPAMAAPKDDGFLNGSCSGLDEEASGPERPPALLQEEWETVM
Assay [13] can be described thus: qHTS of pediatric cancer cell lines to identify multiple opportunities for drug repurposing: Primary screen for DAOY cells (AID 1347090). Also: nearly all actives have a fitted effect of over 55% in size. Also: potency is read from the fitted curve at half-maximal effect. A digest of the protocol:
(§1)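 Viability measured as metabolically active cells via CellTiter-Glo luminescence following 48 hours of compound exposure, 11-point dilutions in confirmatory testing. 500-1,000 cells/well plated 5 hours before dosing; controls were DMSO and 2.3 µM bortezomib.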

Assay [14] can be described thus: qHTS of pediatric cancer cell lines to identify multiple opportunities for drug repurposing: Primary screen for SJ-GBM2 cells (AID 1347091). The method in brief:
as §1

Assay [15] is described as follows: qHTS of pediatric cancer cell lines to identify multiple opportunities for drug repurposing: Primary screen for NB-EBc1 cells (AID 1347095). Also: potency is read from the fitted curve at half-maximal effect. The method in brief:
(§2)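 Cells plated at 500-1,000/well in growth medium, compounds added after 5 h. MIPE tested at 11 points (from 0.78 nM), NPC at 8 points (from 0.59 nM). CellTiter-Glo luminescence after 48 h; concentration-response curves from primary screen.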

A short description of assay [16]: qHTS of pediatric cancer cell lines to identify multiple opportunities for drug repurposing: Primary screen for SK-N-SH cells (AID 1347098).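 Also: DMSO served as neutral control and bortezomib at 2.3 µM as positive control; nearly all actives have a fitted effect of over 65% in size.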 The method in brief:
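Cells (500-1,000/well) rested 5 h, then received compounds for 48 h; metabolically active cells were measured by CellTiter-Glo luminescence. Final concentrations spanned up to 46 µM (MIPE, 11-point) or 0.59 nM-46 µM (NPC, 8-point) in primary screens, 11-point in follow-ups.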

Assay [17] can be described thus: qHTS of pediatric cancer cell lines to identify multiple opportunities for drug repurposing: Primary screen for NB1643 cells (AID 1347099). Also: nearly all actives have a fitted effect of over 50% in size. The method in brief:
as §2

Assay [18] can be described thus: qHTS of pediatric cancer cell lines to identify multiple opportunities for drug repurposing: Primary screen for BT-37 cells (AID 1347094). Also: series mostly up to about 57 µM. A digest of the protocol:
as §2

Assay [19] is described as follows: qHTS of pediatric cancer cell lines to identify multiple opportunities for drug repurposing: Primary screen for Saos-2 cells (AID 1347097). Also: nearly all actives have a fitted effect of over 40% in size. Also: potency is read from the fitted curve at half-maximal effect. A digest of the protocol: as §2
Assay [20] can be described thus: qHTS of pediatric cancer cell lines to identify multiple opportunities for drug repurposing: Primary screen for A673 cells (AID 1347092). Also: potency is read from the fitted curve at half-maximal effect; nearly all actives have a fitted effect of over 45% in size. A digest of the protocol: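 A673 cells (500-1,000 cells/well in growth media) were pre-incubated 5 h at 37 degrees C, then exposed to compounds for 48 h. Viability was read as CellTiter-Glo luminescence; concentration-response curves came directly from the primary screen.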

T1 sequence (P78324 whole entry, looked up, the tested form may be a part): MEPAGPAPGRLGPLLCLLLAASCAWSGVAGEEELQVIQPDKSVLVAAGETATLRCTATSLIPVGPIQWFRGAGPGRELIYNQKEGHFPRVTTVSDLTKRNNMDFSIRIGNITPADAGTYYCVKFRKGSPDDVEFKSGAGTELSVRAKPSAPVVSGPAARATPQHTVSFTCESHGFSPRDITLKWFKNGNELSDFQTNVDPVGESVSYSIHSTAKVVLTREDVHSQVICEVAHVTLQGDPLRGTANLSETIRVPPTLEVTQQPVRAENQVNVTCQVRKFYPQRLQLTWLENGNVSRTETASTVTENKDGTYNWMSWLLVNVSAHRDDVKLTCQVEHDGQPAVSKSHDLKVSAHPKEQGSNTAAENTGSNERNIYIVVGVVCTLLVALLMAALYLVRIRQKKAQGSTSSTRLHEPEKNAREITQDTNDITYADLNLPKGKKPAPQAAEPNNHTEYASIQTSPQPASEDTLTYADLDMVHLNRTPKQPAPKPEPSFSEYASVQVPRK
T1 sequence (Q08722 whole entry, looked up, the tested form may be a part): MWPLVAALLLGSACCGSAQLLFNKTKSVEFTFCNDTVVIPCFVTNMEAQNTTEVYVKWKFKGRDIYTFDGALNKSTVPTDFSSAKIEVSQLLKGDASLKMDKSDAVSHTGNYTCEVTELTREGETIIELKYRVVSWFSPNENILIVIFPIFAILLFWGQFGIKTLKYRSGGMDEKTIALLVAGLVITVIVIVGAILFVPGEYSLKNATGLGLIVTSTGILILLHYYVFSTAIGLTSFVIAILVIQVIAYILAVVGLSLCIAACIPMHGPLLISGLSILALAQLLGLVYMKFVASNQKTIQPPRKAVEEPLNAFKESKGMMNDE
Atrial natriuretic peptide receptor 1 (Homo sapiens), sequence (P16066 whole entry, looked up): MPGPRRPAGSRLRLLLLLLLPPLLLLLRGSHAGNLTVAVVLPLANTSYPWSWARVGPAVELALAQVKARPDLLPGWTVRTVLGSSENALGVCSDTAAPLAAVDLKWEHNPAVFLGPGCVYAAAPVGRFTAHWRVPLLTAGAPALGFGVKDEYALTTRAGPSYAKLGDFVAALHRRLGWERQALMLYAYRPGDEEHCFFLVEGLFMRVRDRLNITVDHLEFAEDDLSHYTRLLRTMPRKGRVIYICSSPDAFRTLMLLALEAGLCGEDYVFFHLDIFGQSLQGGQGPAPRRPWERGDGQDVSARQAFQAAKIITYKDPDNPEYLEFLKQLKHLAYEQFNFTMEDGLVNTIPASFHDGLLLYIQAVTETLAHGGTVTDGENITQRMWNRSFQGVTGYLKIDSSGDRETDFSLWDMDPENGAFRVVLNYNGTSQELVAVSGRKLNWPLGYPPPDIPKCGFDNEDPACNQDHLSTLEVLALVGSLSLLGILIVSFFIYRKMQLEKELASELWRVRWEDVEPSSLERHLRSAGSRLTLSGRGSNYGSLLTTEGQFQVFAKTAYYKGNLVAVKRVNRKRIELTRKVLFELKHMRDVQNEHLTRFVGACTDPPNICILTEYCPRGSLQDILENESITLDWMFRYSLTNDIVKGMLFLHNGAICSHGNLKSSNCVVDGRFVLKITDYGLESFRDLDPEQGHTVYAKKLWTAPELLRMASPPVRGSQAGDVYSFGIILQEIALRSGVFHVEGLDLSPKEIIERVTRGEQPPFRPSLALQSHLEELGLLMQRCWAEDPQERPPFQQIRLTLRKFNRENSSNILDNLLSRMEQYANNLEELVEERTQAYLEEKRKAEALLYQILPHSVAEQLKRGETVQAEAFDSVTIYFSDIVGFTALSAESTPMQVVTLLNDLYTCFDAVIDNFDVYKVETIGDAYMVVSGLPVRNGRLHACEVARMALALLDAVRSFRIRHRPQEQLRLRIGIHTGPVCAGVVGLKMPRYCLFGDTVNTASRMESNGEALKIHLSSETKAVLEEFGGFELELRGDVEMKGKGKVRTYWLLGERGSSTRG
Atrial natriuretic peptide receptor 2 (Homo sapiens), sequence (P20594 whole entry, looked up): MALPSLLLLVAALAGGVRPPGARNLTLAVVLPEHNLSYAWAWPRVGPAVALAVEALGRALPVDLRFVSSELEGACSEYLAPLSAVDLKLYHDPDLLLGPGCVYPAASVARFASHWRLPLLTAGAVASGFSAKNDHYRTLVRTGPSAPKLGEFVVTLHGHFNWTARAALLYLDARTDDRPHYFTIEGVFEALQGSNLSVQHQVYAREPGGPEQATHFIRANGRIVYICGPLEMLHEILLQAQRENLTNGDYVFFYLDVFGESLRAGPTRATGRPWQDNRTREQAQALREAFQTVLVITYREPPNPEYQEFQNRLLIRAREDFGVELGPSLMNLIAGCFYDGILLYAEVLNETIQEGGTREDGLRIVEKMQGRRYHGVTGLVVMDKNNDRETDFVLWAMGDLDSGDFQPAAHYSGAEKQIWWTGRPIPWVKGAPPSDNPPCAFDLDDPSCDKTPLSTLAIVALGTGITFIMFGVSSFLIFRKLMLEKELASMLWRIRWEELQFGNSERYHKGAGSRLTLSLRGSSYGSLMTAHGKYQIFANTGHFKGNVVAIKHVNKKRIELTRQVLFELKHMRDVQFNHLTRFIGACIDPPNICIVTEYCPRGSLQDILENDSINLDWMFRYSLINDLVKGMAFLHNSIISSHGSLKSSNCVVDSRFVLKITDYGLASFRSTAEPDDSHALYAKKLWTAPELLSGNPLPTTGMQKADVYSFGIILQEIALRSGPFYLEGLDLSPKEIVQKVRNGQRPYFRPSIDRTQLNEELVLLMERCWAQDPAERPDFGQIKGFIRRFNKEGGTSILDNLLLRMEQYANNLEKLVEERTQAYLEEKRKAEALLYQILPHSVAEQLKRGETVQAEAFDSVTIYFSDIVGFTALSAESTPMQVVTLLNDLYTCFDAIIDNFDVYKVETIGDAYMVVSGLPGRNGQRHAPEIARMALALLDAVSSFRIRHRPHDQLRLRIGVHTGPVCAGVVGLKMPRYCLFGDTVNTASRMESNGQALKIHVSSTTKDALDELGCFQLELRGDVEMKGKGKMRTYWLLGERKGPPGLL

As to `COC(=O)C1=C(C)NC(C)=C(C(=O)OCC(C)=O)C1c1ccccc1[N+](=O)[O-]` (centres undefined), the figures for the Potency in assay [1] and in assay [4] were 7.31 µM (active) and 13.3 µM (active), respectively. Also, the Potency result in assay [2], in [3] and in assay [5] was “inactive” in each case.

Turning to `CCN(CC)c1ncnc2c1ncn2[C@@H]1O[C@H](COP(=O)(O)OP(=O)(O)C(Br)(Br)P(=O)(O)O)[C@@H](O)[C@H]1O`, the Potency entry in [6], in assay [7], in assay [8], in assay [2], in assay [9] and in [11] was “inactive” throughout. Moreover, the Potency result in [12] is “inactive”. For the same compound, the result in [10] was inactive.

As for `CCOc1ccc2nc(S(N)(=O)=O)sc2c1`, the Potency result in assay [1], in assay [2], in assay [3], in assay [13], in [14] and in assay [15] was “inactive” throughout. Further, the Potency entry in assay [5], in [16] and in assay [17] was “inactive” throughout.

For the compound `c1ccc2sc(SSc3nc4ccccc4s3)nc2c1`, the Potency result in assay [1], in assay [2], in assay [3], in assay [13], in [14] and in assay [4] was “inactive” each time. Besides, the Potency result in assay [18], in assay [15], in assay [5], in [19], in assay [16] and in [17] was “inactive” throughout.

In the case of `CCCOC(=O)c1ccc(O)cc1`, the Potency result in assay [1], in [2], in [3], in assay [13], in assay [14] and in assay [4] was “inactive” each time. In addition, the Potency entry in [18], in assay [15], in assay [5], in assay [16] and in assay [17] was “inactive” each time.

For the compound `Nc1ccc([N+](=O)[O-])cc1O`, the Potency result in assay [1], in [2], in assay [5] and in [16] was “inactive” throughout. For the same compound, the Potency in [13] is 0.001 µM (active); in assay [20], 0.001 µM (active); in [4] it was 0.001 µM (active); in [15] it was 15.4 µM (active).

For `CNC(=O)[C@H]1O[C@@H](n2cnc3c(NCc4ccc(N)cc4)ncnc32)[C@H](O)[C@@H]1O`, the Potency entry in [6], in assay [7], in [8], in assay [2], in [9] and in [11] was “inactive” each time. Further, in assay [12], the Potency entry is “inactive”. Further, the result in assay [10] was inactive.

Take `O=C(CS)Nc1ccccc1`: the Potency entry in assay [1], in assay [2], in assay [3], in [18], in assay [5] and in [16] was “inactive” in each case.

`C#C[C@]1(O)CC[C@H]2[C@@H]3CCc4cc(O)ccc4[C@H]3CC[C@@]21C`: the Potency in [1] was 6.51 µM (active); in assay [13], 13.3 µM (active); in assay [20], 26.6 µM (active); in [4], 4.73 µM (active); in assay [19] it was 8.41 µM (active). Besides, the Potency result in [2] and in [5] was “inactive” throughout.

Consider `CCCCN1CCC(n2c(=O)[nH]c3ccccc32)CC1`, for which the Potency result in assay [6], in [7], in assay [8] and in [12] was “inactive” throughout.

`NCCNC(=O)c1ncsc1-c1cccc(F)c1`: the Potency result in assay [6], in assay [7], in assay [8] and in assay [12] was “inactive” in each case.

For the compound `NC(=S)c1ccc[n+]([C@@H]2O[C@@H](COP(=O)([O-])OP(=O)(O)OC[C@H]3O[C@@H](n4cnc5c(N)ncnc54)[C@H](OP(=O)(O)O)[C@@H]3O)C(O)C2O)c1` (some centres undefined), the Potency result in [6], in assay [8], in [2], in [9], in assay [11] and in assay [12] was “inactive” throughout. Besides, the result in [10] was inactive.

On to `Nc1nc(Cl)nc2c1ncn2[C@@H]1O[C@H](CO)[C@@H](O)[C@H]1O`, for which the Potency result in assay [6], in [8], in assay [2], in [9], in assay [11] and in assay [12] was “inactive” throughout. In assay [10], the outcome was inactive.

On to `CC(C)ON([C@@H](C(=O)NO)C(C)C)S(=O)(=O)c1ccc(-c2ccccc2)cc1`, for which the Potency entry in assay [6], in assay [7], in assay [8] and in assay [12] was “inactive” each time.

Turning to `CCc1c(C(=O)NCCc2ccc(N3CCCCC3)cc2)[nH]c2ccc(Cl)cc12`, the Potency result in assay [6], in [7], in [8] and in assay [12] was “inactive” each time.
